From PubChem
An excerpt weighted towards active compounds, which were near 2.4% of everything screened.
D2 PAM-1: D2 dopamine receptor (human) potentiation; HEK293 T-REx D2, calcium flux, EC20 dopamine potentiation; hit rate 0.34% among 340,000; potentiation, % at 10 µM;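 active = potentiation over 3 SD above the plate norm, cut at about 30% in these data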; also: 0% is about no effect
Target sequence (P14416 whole entry, looked up): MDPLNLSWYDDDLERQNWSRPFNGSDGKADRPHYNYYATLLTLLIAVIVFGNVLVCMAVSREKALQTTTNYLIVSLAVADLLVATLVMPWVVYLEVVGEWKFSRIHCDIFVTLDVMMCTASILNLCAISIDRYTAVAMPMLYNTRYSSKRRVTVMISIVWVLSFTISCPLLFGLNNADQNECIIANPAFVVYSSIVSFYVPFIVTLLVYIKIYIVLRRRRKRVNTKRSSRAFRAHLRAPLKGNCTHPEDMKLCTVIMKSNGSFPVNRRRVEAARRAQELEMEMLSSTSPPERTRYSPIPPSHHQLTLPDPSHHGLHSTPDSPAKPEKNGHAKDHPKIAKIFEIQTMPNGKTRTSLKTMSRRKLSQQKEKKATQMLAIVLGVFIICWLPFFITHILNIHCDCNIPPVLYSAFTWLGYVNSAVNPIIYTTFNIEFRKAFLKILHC
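Potentiation of an EC20 dopamine calcium response measured kinetically over 180 s, after a preceding 180 s compound-only read flagging agonists. Cells: inducible Hek293 Trex D2 line, 4000/well, cultured overnight at 30 C before dye loading.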
D2 ag-1: D2 dopamine receptor (human) agonism | P14416 | HEK293 T-REx D2 cells, calcium flux agonist mode | activation, % at 2 µM | hit rate 0.53% among 340,000 | AID 485358;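 active = activation over 3 SD above normal in the single-dose calcium agonist read, cut at about 30% in these data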; also: 0% is about no effect
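Calcium-flux readout, 1 cycle/sec over 180 s following compound pin transfer, in inducible HEK293 Trex D2 cells (force-coupled); dopamine controls included. Positive calcium responses during this window marked compounds as potential agonists.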
D2 ag-2: agonists of human D2 dopamine receptor (beta-arrestin); DiscoveRx PathHunter D2 beta-arrestin, luminescence, 90 min; 100% = 57 uM dopamine signal; hit rate 0.084% among 360,000; activation, % (no concentration beside the values); P14416; AID 624465; in the data active = activation above about 40%; inconclusive = between about 15% and that limit
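Agonist mode: compounds alone added to overnight-plated D2 PathHunter cells for 90 min at 37 C, with 57 uM final dopamine (EC100) defining full response. Beta-arrestin recruitment detected by chemiluminescent reagent, read after 1 h at ambient temperature.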
D2 antagonist: antagonists of human D2 dopamine receptor | HEK293 TREx D2 cells, calcium flux, dopamine EC80 | P14416 | inhibition, % at 10 µM | hit rate 2% among 340,000 | AID 485344; in the data active = inhibition above about 30%; inactive = below that, where a call was filed; also: 0% is about no effect
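Cells plated overnight at 30 C with tetracycline; no-wash calcium dye, 30–90 min RT; 10 s baseline; compound pinned; 180 s read; EC80 dopamine added; another 180 s read.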
D2 PAM-2: human D2 receptor positive allosteric modulation; P14416; DiscoveRx D2 beta-arrestin cells, luminescence, 90 min; 100% = 57 uM dopamine signal; potentiation, % (concentration not given with the values); hit rate 0.23% among 360,000; AID 624464; in the data active = potentiation above about 50%; inconclusive = mostly about 30% to 49%
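PathHunter beta-arrestin assay in DiscoveRx D2 cells. Compounds were added with an EC20 of dopamine (50 nM final) for 90 min at 37 deg C. Luminescence was read 1 h after detection reagent, with 57 uM dopamine as the EC100 control.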
The depositor's hits bear a star; ? = inconclusive; / = no result shown.

SMILES | D2 PAM-1 | D2 ag-1 | D2 ag-2 | D2 antagonist | D2 PAM-2
Cc1ccc(NC(=O)CCc2nnc3ccc(N4CCC(C)CC4)nn23)nc1 | 10 | 0 | -3 | 32* | -9
COc1ccc2c(Sc3ccccc3)c(C(=O)NCCc3ccc(Cl)cc3)[nH]c2c1 | / | -2 | / | / | /
COc1ccc(CC(=O)Nc2ccc(S(=O)(=O)NCC3CCCO3)cc2)cc1 (configuration not stated) | 2 | 0 | 1 | 32* | -6
CCOC(=O)C1CCCN(C(=O)c2cc(-c3ccncc3)nc3ccccc23)C1 (configuration not stated) | 8 | 0 | -4 | -4 | 9
Cc1cccc(-c2c3c(=O)n(C)c(=O)n(C)c3cn2-c2cc(N)c(Cl)cc2Cl)c1 | -10 | 18 | / | / | /
CCOC(=O)c1c(S(=O)(=O)NCC2CCN(CCc3cccs3)CC2)c(C)n(C)c1C | -21 | 0 | -4 | 43* | -60
Cc1cccc(-c2nnc(C3CCN(S(=O)(=O)c4cccc(Cl)c4)CC3)o2)c1 | 13 | 0 | / | / | /
Fc1cccc(CSc2nc(NCCc3ccccc3)c3ccccc3n2)c1 | 17 | 1 | / | / | /
C/C(=N\OC(=O)c1c(-c2ccccc2Cl)noc1C)c1ccncc1 | -4 | 0 | -4 | 3 | -7
Cc1cc(NC(=O)c2ccc3c(c2)C(=O)N(C2CCCCC2)C3=O)no1 | -5 | 0 | -1 | 56* | 0
O=C(CCCOc1ccccc1)N1CCN(C(=O)c2ccco2)CC1 | 14 | 1 | 0 | 9 | -6
Cc1nnc(SCc2nc(-c3ccc(Cl)cc3)no2)n1-c1ccc(F)cc1 | 17 | -1 | / | / | /
O=C(CSc1nc2c(c(=O)[nH]1)CCCC2)Nc1ccc(Br)cc1 | 4 | 0 | / | / | /
CSc1cccc(CNC(=O)C2CCC(=O)N(CCCN3CCCC3=O)C2)c1 (configuration not stated) | -24 | 0 | 4 | 86* | -1
CCOC(=O)C1=C(C)N(CCCCCC(=O)O)C(=O)NC1c1ccc([N+](=O)[O-])cc1 (configuration not stated) | -18 | 31* | -5 | 8 | -10
COc1ccccc1NS(=O)(=O)c1cc(C(=O)NC2CCN(Cc3ccccc3)CC2)ccc1C | / | / | 10 | / | -3
Cc1ccc2occ(-c3cc(-c4ccccc4)nc4c3COc3ccccc3-4)c(=O)c2c1 | -7 | -1 | / | / | /
COc1ccccc1C(=O)NCCC(=O)NC(C)c1ccc(-n2ccnc2)cc1 (configuration not stated) | -2 | 0 | -3 | 33* | -15
CCOc1ccc(CNC(=O)c2ccc3c(c2)c(C)c(C)n3Cc2ccc(Cl)cc2)cc1 | -2 | 1 | / | / | /
O=C(Nc1nc2c(F)cccc2s1)c1ccc2c(c1)OCCO2 | 0 | 0 | / | / | /
COc1ccc(S(=O)(=O)/C(C#N)=C/Nc2ccccc2F)cc1 | -2 | 0 | 1 | 40* | -6
CCOc1cc2[nH]c(=O)n(CCCCC(=O)N3CCN(c4cccc(Cl)c4)CC3)c(=O)c2cc1OCC | -10 | / | / | / | /
O=C(COC(=O)c1cc[n+]([O-])cc1)NCCc1ccc(Cl)cc1Cl | -1 | 1 | -14 | 34* | 0
N#C/C(=C\c1ccc(N2CCCCC2)o1)C(=O)Nc1cccc(Br)c1 | -6 | 95* | -4 | 13 | -13
Cc1onc(-c2ccccc2Cl)c1C(=O)Nc1nnc(-c2cccc([N+](=O)[O-])c2)s1 | / | / | 1 | / | -1
SMILES | D2 PAM-1 | D2 ag-1 | D2 ag-2 | D2 antagonist | D2 PAM-2
CCOc1ccc(C(=O)NCCC2=CCCCC2)cc1OCC | -30 | -1 | 2 | 38* | -23
C[C@H](NC(=O)OCc1ccccc1)c1nnc([C@H](C)NC(=O)OCc2ccccc2)o1 | 9 | 0 | 6 | 38* | -8
CC1(C2CC2)NC(=O)N(CC(=O)NCc2ccc(Cl)cc2Cl)C1=O (configuration not stated) | 12 | 0 | -9 | 40* | -3
CC1Cc2ccccc2N1C(=O)CSc1nnc2n1C(C)(C)Cc1ccccc1-2 (configuration not stated) | 34* | -1 | -3 | 1 | -12
CN(C)c1ccc(/C=N/NC(=O)C(O)(c2ccccc2)c2ccccc2)o1 | 3 | -1 | 1 | 33* | -8
Cc1sc2ncn(CC(=O)N3CCN(c4ccccc4)CC3)c(=O)c2c1S(=O)(=O)N1CCC(C)CC1 | 8 | 2 | / | / | /
